The text below walks through data of PubChem BioAssay.

The source made the active and inactive calls.

Test [1] concerns Plasmodium falciparum Sir2 (PF13_0152, Sir2A). In words: pfSir2 binders on small-molecule microarrays, primary screen, biochemical, small-molecule microarray, 635 nm fluorescence (AID 1098).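 Also: score merges spot fluorescence intensity with its signal-to-noise ratio.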 Particulars: small-molecule microarray binding, fluorescence 635 nm; higher = more signal.
Test [2] is described as follows: small-molecule microarray binders of probe aDKK1, primary screen, biochemical, biotinylated probe, 635/667 nm fluorescence (AID 1099).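 Also: score merges 667nm spot fluorescence with signal to noise across triplicate slides.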 The note with it: higher = more signal.
Test [3] is described as follows: small-molecule microarray binders of probe aCHRDL2, primary screen, biochemical, biotinylated probe, 635/667 nm fluorescence (AID 1100). Particulars: higher = more signal.
The nature of test [4]: splicing luciferase reporter signal modulators, primary screen, spliceosome inhibition project, cell-based, HEK293, splice +/- reporter (AID 1101).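 Also: HEK293 cells carrying a splicing-competent luciferase reporter gene; test concentration not given here.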 The note with it: luminescence, 24 h, higher = more signal, called active from +8 up or from −8 down.
Test [5] has as its target Fibroblast growth factor 10 (Homo sapiens) (UniProt O15520). The test can be described thus: FGF10 binders on small-molecule microarrays, primary screen, biochemical, small-molecule microarray, 635 nm fluorescence (AID 1102). Particulars: FGF10 binding, fluorescence 635 nm, higher = more signal.
For test [6], the system named is glycogen synthase kinase-3 (GSK3A per assay name; protocol says GSK3B). The test can be described thus: GSK3 binders on small-molecule microarrays, primary screen, biochemical, small-molecule microarray, 635 nm fluorescence, GSK3A (AID 1103). Also: the record names both GSK3A and GSK3B. The note with it: small-molecule microarray binding, fluorescence 635 nm; higher = more signal.
Test [7] deals with Epidermal growth factor receptor (Homo sapiens) (UniProt P00533). The test can be described thus: EGFR binders on small-molecule microarrays, primary screen, biochemical, small-molecule microarray, 635 nm fluorescence (AID 1104).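 Also: score merges 667 nm emission intensity with spot signal to noise over triplicate slides.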 The note with it: EGFR binding, higher = more signal.
For test [8], the target named is Follistatin-related protein 3 (Homo sapiens) (UniProt O95633). The test can be described thus: FSTL3 binders on small-molecule microarrays, primary screen, biochemical, small-molecule microarray, 635 nm fluorescence (AID 1105).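 Also: score merges emission near 667 nm and signal to noise per printed spot across three slides.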 Particulars: FSTL3 binding, higher = more signal.
The target of test [9] is Dickkopf-related protein 1 (Homo sapiens) (UniProt O94907). The test can be described thus: DKK1 binders on small-molecule microarrays, primary screen, biochemical, small-molecule microarray, 635 nm fluorescence scan (AID 1106).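 Also: score merges emission near 667 nm with signal to noise over three replicate slides.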 The note with it: DKK1 binding, higher = more signal.
Test [10] has as its system Inhibin beta A chain (activin A). In words: INHBA (activin A) binders on microarrays, primary screen, biochemical, small-molecule microarray, 635 nm fluorescence scan (AID 1107).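 Also: mouse activin A protein probed at 4.33 µg/mL on printed slides; score merges bound-protein fluorescence near 667 nm with spot signal-to-noise.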 Particulars: small-molecule microarray binding, higher = more signal.
Test [11] has as its system Human papillomavirus type 1a protein E7 (residues 44-93). In words: HPV1a E7 fragment binders on microarrays, primary screen, biochemical, small-molecule microarray, residues 44-93, 635 nm fluorescence (AID 1108).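 Also: E7 fragment applied at 1 µg/mL in TBST for 1 h at 4 C; score combines spot fluorescence with its signal to noise ratio.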 Particulars: small-molecule microarray binding, fluorescence 635 nm; higher = more signal.
Test [12] in a line: modulators of HCV replicon luciferase signal, primary screen, HCV replication inhibitor project, Huh7 cells, luciferase reporter (AID 1109).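 Also: huh7 hepatoma cells harbouring a luciferase neomycin HCV replicon reporter; luciferase luminescence as measure of HCV replicon replication; test concentration not given here.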 The note with it: 48 h, higher = more signal.
For test [13], the target named is Left-right determination factor 2 (Homo sapiens) (UniProt O00292). The test can be described thus: LEFTY2 binders on small-molecule microarrays, primary screen, biochemical, small-molecule microarray, 635 nm fluorescence scan (AID 1110). Particulars: LEFTY2 binding, higher = more signal.
Test [14] addresses Calmodulin-1 (Homo sapiens) (UniProt P0DP23). The test can be described thus: CALM1 binders on microarrays, EGTA buffer, profiling panel, biochemical, small-molecule microarray, Cy5-labelled CALM1 (AID 1111).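 Also: labelled calmodulin applied in Tris saline Tween buffer holding calcium plus EGTA and DTT.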 The note with it: Cy5-CALM1 binding fluorescence, higher = more signal.
The target is the same in test [15]. In words: calcium-bound CALM1 binders on microarrays, profiling panel, artefact control for SMM control-protein annotation, biochemical, small-molecule microarray, Cy5-labelled CALM1, plus calcium (AID 1112).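 Also: score merges spot fluorescence with signal to noise from triplicate slides.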 Particulars: Cy5-CALM1 binding fluorescence, higher = more signal.
A short description of test [16]: small-molecule microarray binders of probe aWnt5a, primary screen, biochemical, biotinylated probe, 635/667 nm fluorescence (AID 1113).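 Also: score merges 667 nm fluorescence intensity with signal-to-noise per printed feature.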 The note with it: higher = more signal.
Test [17] can be described thus: small-molecule microarray binders of probe aShh, primary screen, biochemical, biotinylated probe, 635/667 nm fluorescence (AID 1114).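 Also: probe is biotin-labelled aShh protein from a stem cell growth factor screen; measures binding of labelled protein to compounds printed on the slide; score merges feature fluorescence at 667 nm with signal-to-noise.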 The note with it: higher = more signal.
Test [18] in a line: small-molecule microarray binders of probe aNog, primary screen, biochemical, biotinylated probe, 635/667 nm fluorescence (AID 1115).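 Also: probe is biotinylated aNog protein used at 0.15 µg/mL for 1 h at 4 C; z-score combines 667 nm fluorescence of each spot with its signal to noise.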 Particulars: higher = more signal.
Test [19] has as its target Torsin-1A-interacting protein 1 (Homo sapiens) (UniProt Q5JTV8). In words: LAP1 binders from COS7 cell lysate, primary screen, small-molecule microarray, 635/667 nm fluorescence (AID 1116). Particulars: COS7-hLAP1 lysate binding, 635 nm fluorescence, higher = more signal.
Test [20] deals with Alpha-bungarotoxin (Bungarus multicinctus) (UniProt P60615). The test can be described thus: alpha-bungarotoxin binders on microarray, profiling panel, artefact control for SMM control protein annotation, biochemical, small-molecule microarray, Alexa647 label, 635/667 nm fluorescence (AID 1117). Particulars: alpha-BTX-A647 binding fluorescence, higher = more signal.
Sequence of Alpha-bungarotoxin (Bungarus multicinctus) (P60615 whole entry, looked up): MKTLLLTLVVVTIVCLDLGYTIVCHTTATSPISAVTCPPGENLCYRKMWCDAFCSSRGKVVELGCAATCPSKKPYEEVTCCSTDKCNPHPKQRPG

Sequence of Fibroblast growth factor 10 (Homo sapiens) (O15520 whole entry, looked up): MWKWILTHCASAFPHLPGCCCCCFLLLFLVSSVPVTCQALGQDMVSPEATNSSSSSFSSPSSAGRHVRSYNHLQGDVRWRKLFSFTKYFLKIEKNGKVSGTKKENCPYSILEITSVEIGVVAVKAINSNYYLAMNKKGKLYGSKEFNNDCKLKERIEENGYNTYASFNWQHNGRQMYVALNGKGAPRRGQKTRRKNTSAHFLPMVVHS
Sequence of Epidermal growth factor receptor (Homo sapiens) (P00533 whole entry, looked up): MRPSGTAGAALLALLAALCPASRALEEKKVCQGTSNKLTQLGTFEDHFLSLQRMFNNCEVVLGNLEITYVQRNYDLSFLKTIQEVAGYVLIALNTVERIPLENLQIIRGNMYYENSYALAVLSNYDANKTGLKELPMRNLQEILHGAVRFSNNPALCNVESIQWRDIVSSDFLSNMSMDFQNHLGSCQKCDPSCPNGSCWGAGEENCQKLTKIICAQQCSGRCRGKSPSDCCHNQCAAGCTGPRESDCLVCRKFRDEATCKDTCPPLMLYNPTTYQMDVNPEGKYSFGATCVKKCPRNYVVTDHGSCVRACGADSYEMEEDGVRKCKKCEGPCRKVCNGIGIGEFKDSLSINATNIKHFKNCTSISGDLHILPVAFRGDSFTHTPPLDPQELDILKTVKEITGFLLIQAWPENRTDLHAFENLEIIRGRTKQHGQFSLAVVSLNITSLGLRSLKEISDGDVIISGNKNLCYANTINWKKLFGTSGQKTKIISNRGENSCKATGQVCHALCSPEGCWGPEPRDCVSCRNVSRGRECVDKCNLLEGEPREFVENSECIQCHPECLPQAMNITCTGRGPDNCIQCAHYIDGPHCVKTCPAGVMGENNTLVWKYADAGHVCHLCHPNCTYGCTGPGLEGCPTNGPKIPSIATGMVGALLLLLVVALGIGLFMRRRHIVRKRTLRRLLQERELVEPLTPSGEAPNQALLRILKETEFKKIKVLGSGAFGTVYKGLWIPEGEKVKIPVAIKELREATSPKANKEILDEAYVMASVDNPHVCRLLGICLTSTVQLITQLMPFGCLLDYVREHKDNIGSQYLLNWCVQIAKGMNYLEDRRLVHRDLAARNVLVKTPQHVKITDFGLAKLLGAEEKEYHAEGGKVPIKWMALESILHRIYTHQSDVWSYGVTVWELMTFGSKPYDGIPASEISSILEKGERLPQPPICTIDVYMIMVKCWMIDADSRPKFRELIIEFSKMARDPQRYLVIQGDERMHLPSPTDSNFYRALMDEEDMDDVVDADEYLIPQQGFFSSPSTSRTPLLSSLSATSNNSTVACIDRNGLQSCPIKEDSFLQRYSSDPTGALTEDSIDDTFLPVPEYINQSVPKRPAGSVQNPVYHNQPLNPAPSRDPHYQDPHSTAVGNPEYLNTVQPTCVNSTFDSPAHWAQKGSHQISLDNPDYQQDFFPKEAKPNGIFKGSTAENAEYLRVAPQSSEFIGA
Sequence of Follistatin-related protein 3 (Homo sapiens) (O95633 whole entry, looked up): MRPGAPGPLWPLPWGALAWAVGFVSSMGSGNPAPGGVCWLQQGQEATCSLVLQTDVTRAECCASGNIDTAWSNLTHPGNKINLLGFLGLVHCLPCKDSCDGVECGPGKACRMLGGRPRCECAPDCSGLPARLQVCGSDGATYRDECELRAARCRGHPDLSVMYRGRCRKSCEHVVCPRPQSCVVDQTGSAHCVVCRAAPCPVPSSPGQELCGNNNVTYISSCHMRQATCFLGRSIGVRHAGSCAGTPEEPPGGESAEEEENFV
Sequence of Torsin-1A-interacting protein 1 (Homo sapiens) (Q5JTV8 whole entry, looked up): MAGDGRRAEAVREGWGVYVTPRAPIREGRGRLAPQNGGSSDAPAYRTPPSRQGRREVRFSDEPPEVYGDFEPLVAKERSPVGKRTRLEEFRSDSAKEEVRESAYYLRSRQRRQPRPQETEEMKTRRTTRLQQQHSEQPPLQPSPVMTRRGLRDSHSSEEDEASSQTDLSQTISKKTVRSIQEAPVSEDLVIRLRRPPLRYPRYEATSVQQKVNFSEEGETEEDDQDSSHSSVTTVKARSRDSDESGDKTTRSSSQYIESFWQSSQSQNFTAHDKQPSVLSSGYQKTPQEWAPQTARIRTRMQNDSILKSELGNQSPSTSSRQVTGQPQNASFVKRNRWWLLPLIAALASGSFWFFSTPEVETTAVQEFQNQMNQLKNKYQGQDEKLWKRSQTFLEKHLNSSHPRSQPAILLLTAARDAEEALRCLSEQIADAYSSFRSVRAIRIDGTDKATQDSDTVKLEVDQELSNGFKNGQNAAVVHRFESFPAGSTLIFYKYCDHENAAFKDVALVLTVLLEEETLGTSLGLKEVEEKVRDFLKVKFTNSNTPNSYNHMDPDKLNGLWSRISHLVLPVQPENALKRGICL
Sequence of Dickkopf-related protein 1 (Homo sapiens) (O94907 whole entry, looked up): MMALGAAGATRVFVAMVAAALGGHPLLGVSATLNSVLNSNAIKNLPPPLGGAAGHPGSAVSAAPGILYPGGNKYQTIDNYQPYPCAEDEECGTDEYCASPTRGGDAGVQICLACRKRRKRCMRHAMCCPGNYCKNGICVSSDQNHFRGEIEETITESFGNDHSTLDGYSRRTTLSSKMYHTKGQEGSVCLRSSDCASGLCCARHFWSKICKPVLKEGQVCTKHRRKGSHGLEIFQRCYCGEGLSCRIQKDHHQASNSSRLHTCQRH
Sequence of Left-right determination factor 2 (Homo sapiens) (O00292 whole entry, looked up): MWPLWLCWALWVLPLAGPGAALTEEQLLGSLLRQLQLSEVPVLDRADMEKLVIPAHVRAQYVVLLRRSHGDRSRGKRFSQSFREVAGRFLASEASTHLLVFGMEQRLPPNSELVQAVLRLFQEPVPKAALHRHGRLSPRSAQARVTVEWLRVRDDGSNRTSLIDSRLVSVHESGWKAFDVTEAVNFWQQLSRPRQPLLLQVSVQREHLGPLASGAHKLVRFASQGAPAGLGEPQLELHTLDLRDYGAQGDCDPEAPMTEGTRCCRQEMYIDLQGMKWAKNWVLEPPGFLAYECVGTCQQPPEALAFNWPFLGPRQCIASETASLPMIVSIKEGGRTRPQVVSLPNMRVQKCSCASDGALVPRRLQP

Regarding `Cc1cccc([C@H]2C[C@H]3C(Br)=C[C@@]2(CO)C(=O)[C@]32CO2)c1`, the composite z-score is 0.259 in test [1]; 0.0578 in [2]; 0.382 in test [3]; 1.01 in test [5]; 0.0353 in test [6]; -0.0766 in test [7]. Also, the composite z-score in [8] is 0.159; in [9], -0.166; in [10], 0.55; in test [11], 0.863; in test [13], -0.427; in test [14] it was -0.496. Also, the composite z-score in test [15] is -0.0921; in test [16] it was -0.0566; in [17], -0.0348; in test [18] it was 0.247; in test [19], -0.374; in test [20], -0.357. Also, the z-score was -0.34 (inactive) in [4] and -1.27 in test [12].

As to `COc1ccc(CCNC(=O)[C@@H]2c3ccccc3C(=O)N(C(C)C)[C@H]2c2ccc(CO)cc2)cc1`, the composite z-score in test [1] was 0.37; in [2], 0.316; in test [3], 0.684; in [5] it was -1.05; in test [6] it was -0.848; in [7], -0.736. The composite z-score in test [8] was -0.715; in test [9] it was -0.995; in [10], -0.158; in test [11], -0.943; in test [13], -1.81; in test [14], -0.446. Besides, the composite z-score in [15] is 0.465; in test [16], -0.172; in test [17], -0.209; in test [18], -0.0621; in test [19] it was 0.434; in [20], 2.66. In addition, the z-score in test [4] is 0.109 (inactive); in [12], -1.41.

Turning to `CC(C)c1ccc(NN2C(C(O)C(C)c3ccccc3)C=CC3C(=O)N(c4ccccc4)C(=O)C32)cc1` (stereo not given), the composite z-score was determined as 1.28 in test [1]; 1.41 in test [2]; 1.03 in test [3]; 1.09 in [5]; 1.28 in [6]; 0.308 in test [7]. The composite z-score in test [8] is 0.838; in test [9] it was 0.18; in [10], -0.804; in [11] it was -0.377; in test [13], 0.162; in [14], 2.61. Also, the composite z-score came to 1.35 in test [15]; 0.474 in test [16]; 0.252 in test [17]; 2.01 in test [18]; 2.3 in test [19]; 2.13 in test [20]. The z-score in [4] is 1.77 (inactive); in [12] it was 1.63.

In the case of `CC[C@@H](O[Si](C#C[Si](C(C)C)(C(C)C)C(C)C)(C(C)C)C(C)C)c1cn(Cc2cccc(Cl)c2)nn1`, the composite z-score was 0.433 in test [1]; -0.0597 in [2]; -0.3 in [3]; 0.418 in test [5]; 0.791 in test [6]; 0.293 in [7]. Moreover, the composite z-score in [8] is 0.775; in [9], 0.388; in test [10] it was 0.232; in test [11], 0.906; in test [13], 0.374; in test [14], 0.0371. Besides, the composite z-score was -0.461 in [15]; -0.0194 in [16]; -0.154 in [17]; -0.124 in [18]; 0.403 in [19]; 0.485 in [20]. The values for the z-score in test [4] and in [12] were 0.453 (inactive) and -0.959, respectively.

`Cc1ccc(S[C@]2(C(=O)NC3CC3)CC(=O)N(C3Cc4ccccc4C3)[C@@H]2c2ccc(CO)cc2I)cc1`: the composite z-score is 0.911 in test [1]; 0.379 in [2]; 0.524 in test [3]; -0.745 in test [5]; -0.641 in [6]; -1.62 in [7]. Further, the composite z-score was -1.11 in test [8]; -0.826 in test [9]; 0.771 in test [10]; 0.451 in test [11]; -1.05 in [13]; 2.09 in test [14]. The composite z-score was -0.628 in test [15]; -0.0758 in [16]; -0.375 in [17]; 0.144 in test [18]; -0.623 in [19]; -0.0871 in test [20]. The results for the z-score in test [4] and in test [12] were -1.38 (inactive) and -2.14, respectively.

As to `COC(=O)[C@@]1(Cc2ccc(F)cc2)[C@H]2c3cc(C(=O)N4CCCC4)n(Cc4ccc(OC(F)(F)F)cc4)c3C[C@H]2CN1C(=O)c1ccccc1`, the composite z-score in test [1] was 0.776; in test [2], 0.142; in [3] it was 0.548; in test [5], -0.135; in test [6], -0.141; in test [7], -0.564. Besides, the composite z-score in test [8] was -1.03; in test [9], -0.559; in test [10], 0.602; in test [11], 0.118; in test [13], -0.763; in [14], 0.028. The composite z-score in test [15] is 0.336; in test [16] it was 0.164; in [17], 0.265; in test [18] it was 1.17; in test [19], 0.383; in [20], -0.272. The z-score was 1.08 (inactive) in test [4] and 0.234 in [12].
